Assay results reported in PubChem BioAssay (NCI).
About 83,000 compounds went through this panel and 20% of them were active in at least one assay; those are over-represented in the sample as a whole.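 Single-concentration screen, 48 h exposure, 96-well plates. Endpoint: percent growth. Below 10 = active.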 A number with no mark means an inactive call. Active and inactive are the calls of the source.

Tested on: HL-60(TB) leukemia
Assay: NCI-60 one-dose screen, 48 h (100 = growth as untreated, 0 = no growth, -100 = all killed)
Conditions: 10 µM unless noted

Compound	growth
Oc1ccc(Cl)cc1-c1cc(-c2ccc(F)cc2)n[nH]1	74.9%
O=C(N/N=C/c1c(Cl)cccc1Cl)c1cccc(Nc2ccnc(C(F)(F)F)c2)c1	98.3%
C=CCN1C(=O)/C(=c2\sc3n(c2=O)C2C(NN=3)N(CC)C(=O)N2CC)c2ccccc21 (stereo not given)	-17.4% (active)
CCNC(=O)c1[nH]cc(-c2ccc(OC)cc2)c1-c1cc(OC)cc(OC)c1	82.1%
CCc1cnc2ccccc2c1/C=C/c1ccc(N(C)C)cc1	12.9%
CN(C)Cc1ccc(NC(=O)c2cncc(C#Cc3cnc(N)c4ncccc34)c2)cc1C(F)(F)F	31.1%
O=C(Nc1ccc(Br)cc1F)c1cc(I)ccc1O	-33.3% (active)
CN(C)CCN(C)CC(C)(C)C(=O)/C=C/c1ccc(Cl)c(Cl)c1	-41.9% [100 µM] (active)
Cc1nn(-c2ccccc2)c(N)c1N=C1NC(=O)/C(=C/c2ccc(Br)cc2)S1	77.9%
S=C1CCCCCN1	107%
S=C=Nc1ccc(N2CCOCC2)cc1	103%
C[C@]12CC[C@@H]3c4ccc(OCC(=O)O)cc4CC[C@H]3[C@@H]1CCC2=O	84.7%
COc1cc(-c2nc(NC(C)=O)sc2-c2ccnc(NCCNS(=O)(=O)c3ccccc3)n2)ccc1Cl	-22.3% (active)
COC(=O)C1=Nc2ccc(F)cc2/C1=C\c1sc(Nc2ccc(O)cc2)nc1O	54.8%
COc1cc2c(c3c1c(=O)c1cccc(F)c1n3C)C=CC(C)(C)O2	100%
